About 83,000 compounds went through this panel and 20% of them were active in at least one assay; those are over-represented in the sample as a whole.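 Cells were grown in 96-well plates and exposed to the test compound at a single concentration for 48 hours; results are reported as percent growth, with values below 10 considered active.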 Calls of active or inactive are those of the source.

The subject of the assay is HOP-62 NSCLC. Briefly: NCI-60 one-dose screen, 48 h (100 = growth as untreated, 0 = no growth, -100 = all killed). The following applies: 10 µM. As for the experimental part:
Growth inhibition of the HOP-62 human Non-Small Cell Lung tumor cell line is measured as a screen for anti-cancer activity. Cells are grown in 96 well plates and exposed to the test compound for 48 hours. Compounds are tested at a single concentration, which is 10^-5 M for most compounds. The reported endpoint is percent growth (GI% or GIPRCNT), where numbers from 0 - 100% represent growth inhibition, and numbers from -100% - 0 represent cell death. For example, a value of 40 represents 60% growth inhibition. A value of 0 means no net growth occurred over the course of the experiment. A value of -40 indicates 40% of cells at the beginning of the experiment died by the end of the experiment. A value of -100 means all cells are dead at the end of the experiment.
NCI-60 Human Tumor Cell Lines Screen was performed using the standard one-dose NCI protocol, which is described in more detail at https://dtp.cancer.gov/discovery_development/nci-60/default.htm.
Compounds with GIPRCNT values below 10 were considered active. Activity score was based on GIPRCNT using the following formula: […]
Score is 0 for GIPRCNT values of 100 or above, 50 for GIPRCNT values of 0, and 100 for GIPRCNT values of -100.
For `COc1ccc(/C=C/C(=O)c2ccc(NC(=O)CN3C(=O)NC(C)(c4ccccc4)C3=O)cc2)cc1` (stereo not given), the growth is 95.1% (inactive).
For `CCCCSc1nc(Nc2ccc(/C(C)=N/NC(N)=S)cc2)c(C#N)c(-c2ccccc2)n1` the value was 41.1% (inactive).
As for `COc1ccc(-c2ccc(/C=N/NC(=O)c3[nH]c4ccc(Br)cc4c3-c3ccccc3)o2)cc1`, the figure is 47.2% (inactive); as for `CCCCOc1ccc(Nc2nc3ccccc3nc2Nc2ccc(OCCCC)cc2)cc1`, 98.9% (inactive); as for `Cc1ccc(NC(=O)NCn2c(=O)[nH]c3ccccc3c2=O)cc1`, 44.8% (inactive).
Consider `Cc1ccc(-c2nc(Nc3ccccc3C(=O)O)c3ccccc3n2)cc1`, for which the growth is 28.3% (inactive).
As to `COc1ccc(-c2cc(C(=O)N=Nc3c(O)[nH]c4ccc(F)cc34)c3ccccc3n2)cc1`, the growth was 110% (inactive).
For `O=C1Nc2cc(Cl)ccc2/C1=C/c1ccc(OCc2ccc(Br)cc2F)cc1` the value was -79.7% (active).
As for `COc1cc(/C=C/C(=O)c2ccc(S(=O)(=O)NCCNc3nc(Nc4ccc(F)cc4)nc(N(C)C)n3)cc2)cc(OC)c1OC`, the figure is 30.2% (inactive); as for `Cn1cc(/C=N/Nc2ccnc3cc(Cl)ccc23)c2ccccc21`, -63.8% (active); as for `COc1ccc(/C=N/N=C(\C)c2ccc3c(c2)Nc2ccccc2S3)cc1O`, 80.1% (inactive).
For `CN(C(=O)c1ccc(C(F)(F)F)cc1C(F)(F)F)c1sc2c(c1C#N)CCC(=O)C2` the value was 92% (inactive); for `O=C1CCC(N2Cc3c(C#CCCCNC(=O)c4ccc(NC(=O)[C@@H]5NC6(CCCCC6)[C@@]6(C(=O)Nc7cc(Cl)ccc76)[C@H]5c5cccc(Cl)c5F)cc4)cccc3C2=O)C(=O)N1` (stereo not given in full), 72.7% (inactive).
Consider `CN1C(=O)N(C)C2SC(N/N=C/c3ccc(F)cc3)=NC21` (stereo not given), for which the growth was 53.5% (inactive).
For `COc1ccc(C(=O)NC(=S)N2CCN(c3ncnc4c3cnn4-c3ccccc3)CC2)cc1` the value was 31.9% (inactive); for `O=C(O)CCCCCCCCCCN1C(=O)/C(=C/c2cnc(-c3ccc(Cl)cc3)s2)SC1=S`, 36.3% (inactive); for `CC(C)C(=O)Nc1ccc(C(=O)NC(=S)Nc2ccc(C(=O)O)cc2)cc1`, 102% (inactive).
As for `Cc1ccc(C(=O)CSc2nnc(-c3c[nH]c4ccccc34)n2-c2ccccc2)cc1`, the figure is 7.8% (active); as for `Cc1ccc(C(=O)NNC(=O)CSc2nc3ccccc3c(=O)[nH]2)cc1`, 98.8% (inactive); as for `O=C(Nc1nc2ccccc2s1)c1ccc(Br)cc1`, 101% (inactive).
As for `O=C(CNc1nc(-c2ccccc2)cs1)Nc1ccc(Cl)cc1`, the figure is -76.1% (active); as for `CN1CCN(c2ccc(Nc3nc(NCCCNC(=O)c4ccc(Cl)cc4)c4sccc4n3)cc2)CC1`, 91.9% (inactive); as for `N#Cc1c(-c2ccc(F)cc2)nc(SCc2ccc(F)cc2)nc1N1CCOCC1`, 24.3% (inactive).
Turning to `CN1CCCN(Cc2ccc(C(=O)Nc3cccc(Nc4ccc5c(O)cccc5n4)c3)cc2C(F)(F)F)CC1`, the growth was -69.8% (active).
Regarding `O=C(CN1CCN(c2ncnc3c2cnn3-c2ccccc2)CC1)Nc1nncs1`, the growth was -52.7% (active).
As for `CN1CCN(c2ccc(C(=O)/C=C/c3ccc(OC(F)F)cc3)cc2)CC1`, the figure is 95.6% (inactive); as for `CCOc1ccc(/C=N/NC(=O)Cn2nc(Cc3ccccc3)c3onc(C)c3c2=O)cc1`, -39.3% (active); as for `O=C(CNc1nc(-c2ccccc2)cs1)Nc1ccc(Br)cc1`, -78.8% (active).
`COc1ccc(C(=O)Nc2sc3c(c2C#N)CCC(=O)C3)cc1C(F)(F)F`: the growth is -9.95% (active).
As for `CC(=C(c1ccc(OCCN2CCCCC2)cc1)c1ccc(OCCN2CCCCC2)cc1)c1ccccc1`, the figure is 10.4% (inactive); as for `CO[C@H]1CSS[C@@H]1Cn1nc(-c2ccc(Oc3ccccc3)cc2)c2c(N)ncnc21`, 41.3% (inactive).
For the molecule `COc1cc(C2CC(c3ccc(C)cc3)=Nc3c(N)nc(N)nc3N2)ccc1Oc1nc(Nc2ccc(F)cc2)nc(N(C)C)n1` (stereo not given), the growth is 93.9% (inactive).
For `Cc1cc(C)nc(NS(=O)(=O)c2ccc(N/C(N)=N/c3nccc(-c4ccccc4)n3)cc2)n1` the value was 70.3% (inactive); for `Cc1ccc(C(C)C)cc1NC(=O)c1ccccc1O`, 54.4% (inactive).
As for `O=C(CSc1nnc(-c2ccc3nc(-c4ccccc4)[nH]c3c2)o1)Nc1ccc(Br)cc1`, the figure is 92.2% (inactive); as for `Cc1ccn2c(C(=O)c3ccccc3)cc(-c3cc(-c4ccc(N(C)C)cc4)c(C#N)c(N)n3)c2c1`, 53.1% (inactive).
For `CN1CCc2c(sc3ncnc(N/N=C/c4cn(-c5ccccc5)nc4-c4ccc(Br)cc4)c23)C1` the value was 54.6% (inactive).
On to `COc1cnc2c(c1)C(=O)c1c-2n(CCCNCCO)c(=O)c2cc(OC)c(OC)cc12`, for which the growth was 12.1% (inactive).
Turning to `CC(=O)Nc1ccc(-n2cnc3cc(-c4ccc(O)cc4)ccc32)cc1C`, the growth is 63.5% (inactive).
For `O=C(CNc1nc(-c2ccccc2)cs1)Nc1cccc([N+](=O)[O-])c1` the value was -76.2% (active).

For the origin of these results see PubChem BioAssay (NCI).
